An excerpt weighted towards active compounds, which were near 1.7% of everything screened.
HEK293 tox: cytotoxicity in counter-screen for GLP-1R inverse agonists; HEK293 cAMP-luciferase reporter cells, luminescence, 24 h; Potency, µM (highest dose often 38.3 µM), for inactives: at the top dose activity change, negative = inhibition, hits mostly inhibitors; 410,000 tested, 0.13% active; AID 624418;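 also: loss of luciferase light is scored as toxicity; % is scaled to controls: 0 for no effect and ±100 for the full control effect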
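Quantitative HTS format, 1536 wells, 200 cells/uL seeded. Compounds: 23 nL, 24 h, 37 °C. Detection: luciferase reagent, luminescence at 12 min RT; decreased signal taken as cytotoxic.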
GLP1R ag: GLP-1 receptor (human) agonism; Potency, µM (doses to about 45.6 µM), without a hit: at the top dose activation, actives largely listed as activators; 380,000 tested, 0.007% active; AID 624172; P43220; HEK293 GLP-1R CRE-luciferase, luminescence, 4-6 h; cells express a hypersensitive GLP-1R form; also: % of control where 0% means no effect
GLP-1R inv ag: GLP-1 receptor (human) inverse agonism; P43220; HEK293 GLP-1R CRE-luciferase, luminescence, 24 h; GLP-1R form is constitutively active; Potency, µM (titrated, usually from 38.3 µM), inactives show top-dose activity change, negative = inhibition, actives largely listed as inhibitors; 410,000 tested, 1.6% active; AID 624417; also: % is scaled to controls: 0 for no effect and ±100 for the full control effect; nearly all actives have a fitted effect of over 55% in size
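qHTS in 1536-well format: reporter HEK293 cells expressing constitutive GLP-1R activity in DMEM + 10% Nu serum, 24 hr with compounds at 37 deg C, luminescence read after 12 min with detection reagent.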
PTHR1 ag: PTHR1 (human) receptor agonism; Q03431; HEK293 GP2 PTHR1 cells, GloSensor cAMP luminescence, 1 h; Potency, µM (doses to about 115 µM), inactives show at the highest dose activation, hits mostly activators; 410,000 tested, 0.075% active; AID 743266; also: nearly all actives have a fitted effect of over 55% in size
Target sequence (Q03431 whole entry, looked up): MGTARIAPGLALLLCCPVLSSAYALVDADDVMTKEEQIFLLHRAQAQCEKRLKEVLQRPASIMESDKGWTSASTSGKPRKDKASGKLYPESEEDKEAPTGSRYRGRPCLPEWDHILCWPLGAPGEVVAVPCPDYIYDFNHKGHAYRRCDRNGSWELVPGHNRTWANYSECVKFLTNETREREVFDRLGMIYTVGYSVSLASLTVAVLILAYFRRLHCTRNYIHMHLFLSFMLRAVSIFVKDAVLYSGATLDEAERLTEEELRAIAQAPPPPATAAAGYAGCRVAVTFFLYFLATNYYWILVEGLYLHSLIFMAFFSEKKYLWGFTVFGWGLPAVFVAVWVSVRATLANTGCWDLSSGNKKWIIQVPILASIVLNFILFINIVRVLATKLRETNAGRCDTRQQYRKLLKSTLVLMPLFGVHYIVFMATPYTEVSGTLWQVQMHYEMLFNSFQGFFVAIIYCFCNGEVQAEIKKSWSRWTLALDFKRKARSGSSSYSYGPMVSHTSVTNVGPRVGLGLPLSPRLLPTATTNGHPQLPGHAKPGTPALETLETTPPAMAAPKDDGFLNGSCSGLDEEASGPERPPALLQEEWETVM
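HEK-293-derived GP2 cells expressing PTHR1 and a GloSensor cAMP reporter, 3,000/well, plated overnight, given luciferin plus IBMX (each 0.5 mM as added) for 1 h at 37 °C, then compound for 1 h at 37 °C. Luminescence was read after 15 min at room temperature.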
Active calls of the source: *; i = inactive; ? = inconclusive; · = no result shown; [ ] = dose if it differs, or a comment. Calls follow the shape of the dose curve; as a rule, active = well fitted curve in the direction sought with a large enough effect; inconclusive = small, poorly fitted or top-dose-only effect, or another doubt; inactive = no such curve, though single readings can be large; an effect the other way counts as inactive or inconclusive. Potency is read from the fitted curve at half-maximal effect.

SMILES	HEK293 tox	GLP1R ag	GLP-1R inv ag	PTHR1 ag
COc1ccc(CCC(=O)Nc2ccc(Cl)c(S(=O)(=O)N3CCCC3)c2)cc1	-4%	-4%	10µM*	-87%
COc1cc2nc(Nc3ccc(C)c(C)c3)nc(N)c2cc1OC	?	14%	10µM*	i
CCCNC(=O)c1ccc(N2CCC3(CC2)CC(c2cccc(Br)c2)=NO3)c(NC(=O)c2ccc(Cl)c([N+](=O)[O-])c2)c1	5%	-1%	7%	-11%
O=C(NCc1cc(C(F)(F)F)cc(C(F)(F)F)c1)C1CC(c2ccccc2[N+](=O)[O-])=NO1 (configuration not stated)	8%	1%	10µM*	-65%
CCCn1c(=N)n(CC(=O)c2ccc(Cl)cc2)c2ccccc21	-27%	13%	7.9µM*	i
Cc1nn2c(N3CCN(C)CC3)cc(C(C)(C)C)nc2c1-c1ccccc1	?	?	7.1µM*	i
C/C(=N\Nc1nc(C(C)(C)C)cs1)c1ccccc1	2%	-1%	8.9µM*	-27%
COC(=O)C1=C/C=C\CN(C(c2ccccc2)c2ccccc2)/C=C\1C(=O)OC	0%	1%	10µM*	-16%
COc1cc(NC(=O)CSCc2cnn(-c3ccccc3)c2-n2cccc2)cc(OC)c1	-17%	1%	3.2µM*	-12%[57.5 µM]
C=CCN(CC=C)C(=S)NC(=O)c1ccc(-c2ccccc2)cc1	?	-11%	?	-36%
CCOc1ccc(CNS(=O)(=O)c2ccc3[nH]c4c(c3c2)CCCC4)cc1OC	5%	·	?	-21%
CCOCCCNCc1ccc(OC)cc1	-23%	0%	-15%	i
COc1ccc(C(CC(=O)Nc2ccc(Br)cn2)N2Cc3ccccc3C2=O)cc1 (configuration not stated)	-13%	·	-13%	i
CC(C)(C)c1ccc(C(=O)Nc2ccc(Oc3cccnc3)nc2)cc1	-5%	0%	8.9µM*	-47%
Cc1cccc(C2=NN(c3ccccc3)[C@H](CO)[C@H]2c2ccc(Cl)cc2)c1	193%	-4%	10µM*	-23%
CC1=C(C(=O)N(C)C)CC(CC(=O)NC(c2ccccc2)c2ccccc2)C(=O)N1Cc1ccc(C(C)(C)C)cc1 (configuration not stated)	-18%	2%	?	i
Nc1c(NC/C=C\COc2cc(CN3CCCCC3)ccn2)c(=O)c1=O	·	4%	·	·
Cc1cc2c(c3oc(=O)c4ccccc4c13)CN(Cc1ccc(F)cc1)CO2	5%	·	-1%	i
Cn1nc(C(=O)OCC(=O)Nc2ccc(C(N)=O)cc2)c2ccccc2c1=O	-3%	-3%	13%	-37%
O=C(Nc1ccc(F)cc1)C1CCCN(S(=O)(=O)c2ccc3[nH]c(=O)ccc3c2)C1 (configuration not stated)	8%	-2%	9%	i
CC12CCC(C)(c3nc4ccccc4nc31)C2(C)C	-7%	3%	?	-22%
Cc1cc(C)cc(N(C(=O)c2nsc(Cl)c2Cl)C(C(=O)NC2CCCC2)c2ccc(O)cc2)c1 (configuration not stated)	?	-14%	4µM*	-1%
CO[C@H]1OC2O[C@@]3(C)CC[C@H]4[C@H](C)CC[C@@H]([C@H]1C)[C@@]24OO3 (some centres not stated)	·	-8%	·	·
O=C(Nc1ccc(S(=O)(=O)N2CCOCC2)cc1)c1ccc(Cl)cc1Cl	5%	-3%	-14%	-27%
CN1CCN(c2ccc(NC(=O)c3ccc4ccccc4c3)cc2)CC1	64%	1%	2µM*	-19%
SMILES	HEK293 tox	GLP1R ag	GLP-1R inv ag	PTHR1 ag
C[C@H]1C[C@@H]2[C@H]([C@@H](O)C[C@@]3(C)[C@H]2CC[C@]3(O)C(=O)COC(=O)CCC(=O)O)[C@@]2(C)C=CC(=O)C=C12	·	24%	·	·
CCn1c(SCC(=O)Nc2cc(C)on2)nc2c(c1=O)SCC2	19%	11%	29%	-23%
Clc1ccc(-n2nnc(-c3nccs3)n2)cc1Cl	-10%	-4%	-9%	-92%
CCOC(=O)c1c(NC(=O)CN2CCN(C)CC2)sc(C(=O)Nc2ccccc2)c1C	-13%	17%	13µM*	i
CC[C@H](c1ccccc1)c1noc(CCN(CC)CC)n1	·	6%	·	·
O=C(COc1ccc(/C=N/NS(=O)(=O)c2ccccc2)cc1)Nc1cccc(Cl)c1	-16%	0%	10µM*	-21%[57.5 µM]
COc1ccc(NC(=S)NC(NC(=O)c2ccc(Cl)cc2Cl)C(Cl)(Cl)Cl)c([N+](=O)[O-])c1 (configuration not stated)	?	-1%	10µM*	-13%[57.5 µM]
COc1ccc(-c2ccccc2[C@H]2[C@@H]3C=CC[C@@H](C)[C@@H]3C(=O)N2Cc2ccccc2)cc1	-8%	1%	8.9µM*	-22%
CCOc1ccc(Nc2nc(C)c(NC(=O)c3cccc(F)c3)c(Nc3ccc(OCC)cc3)n2)cc1	-3%	·	-5%	-20%
CC(C)N(CC#CCC(O)(c1ccccc1)C1CCCC1)CCO (configuration not stated)	-1%	-3%	?	-14%
COc1cccc(-n2cc(C(=O)NCc3ccccc3OC)c3ccccc3c2=O)c1	2%	·	0%	i
Cc1ccc(O)c(CNc2cnc3ccccc3c2)c1	-6%	-5%	?	-82%
CC1(C(=O)Nc2cccc(C(F)(F)F)c2)Cc2c(-c3cccc(C(F)(F)F)c3)ccnc2O1 (configuration not stated)	-17%	-2%	?	1%
COc1ccc(/C=N\NC(=O)c2ccccc2)cc1COc1ccc(F)cc1	-8%	-5%	7.9µM*	-18%
COc1cc(NS(=O)(=O)c2ccc(N)cc2)nc(C)n1	·	1%	·	·
CC(C)CN(C(=O)COC(=O)CSc1ccc([N+](=O)[O-])cc1)C1CCS(=O)(=O)C1 (configuration not stated)	-2%	-4%	10%	i
c1ccc(Nc2nc(-c3ccccn3)cs2)cc1	3.2µM*	11%	5.6µM*	-16%
O=C1CN(C(=O)c2ccc(S(=O)(=O)N3CCCCC3)cc2)C(c2ccc(F)cc2)c2cc(Cl)ccc2N1 (configuration not stated)	-1%	·	?	i
Cn1nc(C(F)(F)F)c(-c2ccc(Br)cc2)c1NC(=O)c1cccnc1	-14%	7%	?	-8%
O=C(COc1ccc(Cl)cc1Br)NC(=O)NC1CCCC1	-3%	2%	10µM*	-31%
CC(C)(C)CC(C)(C)NCC(O)COc1ccc2c(c1)CCC2 (configuration not stated)	?	-4%	10µM*	i
Cc1cc(C(F)(F)F)cc(NNC(=O)NC(=O)c2c(F)cccc2Cl)n1	-1%	20%	11µM*	-15%
CN(CC(=O)Nc1cc(Cl)cc(Cl)c1)Cc1cccs1	-5%	15%	13µM*	i
CCOC(=O)c1cccc(NC(=O)c2ccc3nc(Cc4ccccc4)oc3c2)c1	-25%	·	?	-7%
COc1ccc(/C=C/C2=CC(C)(C)NC(=S)N2)cc1OC	?	23%	?	-78%
CC(Sc1nnnn1C)C(=O)Nc1ncc(Cl)cc1Cl (configuration not stated)	4%	2%	21%	-22%
